# ALDH1A1 block: qHTS Assay for Inhibitors of Aldehyde Dehydrogenase 1 (ALDH1A1); Aldehyde dehydrogenase 1A1 (Homo sapiens), P00352; Purified ALDH1A1, NADH fluorescence, propionaldehyde substrate; Potency, µM (highest dose often 75.3 µM), without a hit: top-dose activity, negative = inhibition, usual class: inhibitors; 220,000 compounds, 7.3% hits; AID 1030, 2008;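 further: potency means the concentration at half of the fitted maximal effect; plate controls were no enzyme wells and a reference inhibitor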
# Target sequence (P00352 whole entry, looked up): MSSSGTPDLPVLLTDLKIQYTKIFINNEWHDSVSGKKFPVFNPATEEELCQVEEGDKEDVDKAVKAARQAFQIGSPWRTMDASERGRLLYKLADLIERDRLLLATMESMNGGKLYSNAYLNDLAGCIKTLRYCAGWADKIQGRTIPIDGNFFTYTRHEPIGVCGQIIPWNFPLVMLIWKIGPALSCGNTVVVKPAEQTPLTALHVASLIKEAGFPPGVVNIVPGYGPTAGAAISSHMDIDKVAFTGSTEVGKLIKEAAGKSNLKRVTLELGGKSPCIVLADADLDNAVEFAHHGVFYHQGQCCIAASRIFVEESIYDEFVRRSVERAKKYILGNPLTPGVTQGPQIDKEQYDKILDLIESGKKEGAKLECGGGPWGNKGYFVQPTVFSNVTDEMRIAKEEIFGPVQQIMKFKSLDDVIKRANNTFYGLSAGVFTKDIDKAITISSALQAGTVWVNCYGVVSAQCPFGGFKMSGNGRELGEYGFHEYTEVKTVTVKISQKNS
# PNC inhibitor: High Content Assay for Compounds that inhibit the Assembly of the Perinucleolar Compartment | PC3M PTB-GFP, PNC prevalence imaging, 16 h; active compounds read low | activity change (PNC), negative = inhibition, % at 10 µM | 140,000 compounds, 3.1% hits;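 active means readout at or below -70, meaning at least 70% loss of cells showing the perinucleolar compartment, a nuclear body marking cancer cells; inconclusive means readout between -30 and a set limit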;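 further: plate controls were DMSO wells for no effect and camptothecin positive control wells for full effect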
#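 Read-out is percentage of cells bearing a perinucleolar compartment, from automated 20x imaging of fixed, Hoechst-stained PC3M PTB-GFP cells. Cells were seeded 4 h, then exposed 16 h to compound (23 nl of library stock) in duplicate plates.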
# NPSR antagonist: qHTS Assay for Antagonists of the Neuropeptide S Receptor: cAMP Signal Transduction | CHO-NPSR cells, cAMP TR-FRET, antagonist mode | AID 1461, 2008 | Potency, µM (series often up to 38.3 µM), for inactives: at the top dose activity change, negative = inhibition, usual class: inhibitors | 220,000 compounds, 1% hits | Q6W5P4; active means well fitted curve in the direction sought with a large enough effect; inconclusive means small, poorly fitted or top-dose-only effect, or another doubt; inactive means no such curve, though single readings can be large; an effect the other way counts as inactive or inconclusive; further: potency means the concentration at half of the fitted maximal effect; nearly all actives have a fitted effect of over 50% in size
# Target sequence (Q6W5P4 whole entry, looked up): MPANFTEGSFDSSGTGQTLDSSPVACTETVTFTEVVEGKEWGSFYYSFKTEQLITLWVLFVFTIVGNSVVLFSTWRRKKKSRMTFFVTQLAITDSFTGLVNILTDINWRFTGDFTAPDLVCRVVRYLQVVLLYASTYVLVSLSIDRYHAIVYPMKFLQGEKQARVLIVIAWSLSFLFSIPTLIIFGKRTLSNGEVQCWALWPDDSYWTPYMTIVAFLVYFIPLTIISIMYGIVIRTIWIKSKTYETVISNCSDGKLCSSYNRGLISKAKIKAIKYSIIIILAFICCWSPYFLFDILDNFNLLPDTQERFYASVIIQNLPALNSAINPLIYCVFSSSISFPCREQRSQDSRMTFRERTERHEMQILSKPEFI
# HPGD inh: qHTS Assay for Inhibitors of HPGD (15-Hydroxyprostaglandin Dehydrogenase); 15-hydroxyprostaglandin dehydrogenase [NAD(+)] (Homo sapiens), P15428; purified HPGD, NADH fluorescence kinetic, PGE2 substrate; Potency, µM, without a hit: at the highest dose activity change, negative = inhibition, actives largely listed as inhibitors; 150,000 compounds, 4.3% hits; AID 894, 2007; further: potency means the concentration at half of the fitted maximal effect
#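 NADH formation kinetics: reaction with 30 uM PGE2 and 1 mM NAD+ (final), 20 nM enzyme, Tris-HCl pH 8 with Tween 20, after 15 min compound preincubation at room temperature. Fluorescence change, last versus first of five reads.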
# IMPase Li cell: qHTS Assay for Identifying the Cell-Membrane Permeable IMPase Inhibitors: Potentiation with Lithium | Potency, µM (doses to about 59.4 µM), without a hit: at the highest dose activity, negative = IMPase inhibition, hits mostly inhibitors | CHO-M1 cells, IP1 TR-FRET (IP-One), carbachol + lithium | AID 1457, 2008 | 210,000 compounds, 0.35% hits; active means well fitted curve in the direction sought with a large enough effect; inconclusive means small, poorly fitted or top-dose-only effect, or another doubt; inactive means no such curve, though single readings can be large; an effect the other way counts as inactive or inconclusive;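 further: IP1 builds up when IMPase is blocked and the TR-FRET signal falls; potency means the concentration at half of the fitted maximal effect; plate controls were basal vehicle for no effect and high inhibitor control for full effect; nearly all actives have a fitted effect of over 50% in size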
#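 CHO cells stably expressing M1 receptor (2000/well) were cultured 16–30 h, then exposed to compounds with a small lithium addition for 30 min at 37C. IP1 was measured by TR-FRET competition; AC50 from Hill fits.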
# IMPase cell inh: qHTS Assay for Identifying the Cell-Membrane Permeable IMPase Inhibitors. CHO-M1 cells, IP1 accumulation, HTRF TR-FRET ratio. Inositol monophosphatase 1 (Rattus norvegicus), P97697. AID 901, 2007. inhibition (IP1 accumulation), % at 46.1 µM. 120,000 tested, under 10 active; active means well fitted curve in the direction sought with a large enough effect in the signal ratio, not every such curve was filed as active; inconclusive means small, poorly fitted or top-dose-only effect, or a change in a side signal; inactive means no such curve, though single readings can be large or run the other way; the % refers to the signal ratio;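 further: cells stimulated with carbachol in lithium chloride buffer; plate controls were DMSO basal wells for no effect and reference inhibitor wells for full effect; higher means more IMPase inhibition seen as more IP1 and lower FRET ratio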
#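 Measured: the HTRF emission ratio (665/620 nm) plus the 620 nm donor channel, each fitted to the Hill equation to give AC50. Cells were CHO-M1 given compounds up to 46 uM and a 30 min carbachol stimulation at 37C.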
# The depositor's hits bear a star; ? = inconclusive; / = not tested or not shown; [ ] = remark or other dose. An excerpt weighted towards active compounds, which were near 11% of everything screened. Unless noted, the call rests on the fitted dose curve; in most records, active means well fitted inhibition curve with a large enough effect (not every such curve was filed as active); inconclusive means small, poorly fitted or top-dose-only effect, or another doubt; inactive means no such curve, though single readings can be large or run the other way. Unless noted, on the % scale 0 is the no-effect control and ±100 the full control effect.
SMILES,ALDH1A1 block,PNC inhibitor,NPSR antagonist,HPGD inh,IMPase Li cell,IMPase cell inh
COc1ccc(NC(=O)CCCn2c(=O)c3sccc3n(Cc3ccccc3)c2=O)cc1,7.7%,-28.0,2.9%,-1.7%,?,0.5
Cc1cc(C(F)(F)F)nn1CC(=O)NCc1ccccc1,-5.8%,1.0,3.7%[46.1 µM],0.8%,-4.8%[38.3 µM],4.6
O=C(c1ccc(Cl)s1)N1CCCC1,?,-18.5,-15.5%[46.1 µM],7.94µM*,37.4%[38.3 µM],9.5
N#C/C(=C\c1ccccc1)C(=O)NC(=O)Oc1ccccc1,-33.6%,?,-1.6%[46.1 µM],-14.7%,12.4%[38.3 µM],-10.4
CCCCN1C(=O)C(O)(CC(=O)c2c(C)coc2C)c2ccccc21 (stereo not given),10µM*,/,-6.9%,/,-5.4%,/
CC(C)c1cc(C(=O)Nc2cc(Cl)ccc2O)no1,2.7%,-4.7,-14.2%[46.1 µM],5.62µM*,11.9%[38.3 µM],?
Cc1ccc(-n2ncc3c(=O)[nH]c(SCC(=O)N4CCC(C)CC4)nc32)cc1C,5.5%,3.3,-2.4%[46.1 µM],-13.6%,18.5%[38.3 µM],-7.7
Cc1ccc(S(=O)(=O)N2CCN(C(=O)N(C)C)CC2)cc1C,?,17.7,-7.3%[46.1 µM],5.3%,22.3%[38.3 µM],3.8
CC(C)(C)C(=O)NC1CCN(C(=O)N2CCCC2)CC1,16.5%,-2.1,-8.8%[46.1 µM],4.6%,12.5%[38.3 µM],-4.1
CC1CCc2nc(NC(=O)C3CCCO3)sc2C1 (stereo not given),20µM*,?,-9.8%[46.1 µM],-20.7%,19.8%[38.3 µM],-2.3
CCOc1ccc(OCC)c(C2C(C#N)=C(N)N(c3cccnc3)C3=C2C(=O)CC(C)(C)C3)c1 (stereo not given),3.55µM*,-16.6,-7.6%[46.1 µM],-19.7%,15.5%[38.3 µM],0.2
CCOC(=O)N1CCN(Cc2ccc(F)cc2F)CC1,?,0.5,-9.2%[46.1 µM],6.0%,3.6%[38.3 µM],-2.6
CCOC(=O)C(=O)Nc1nnc(Cc2ccc(OC)c(OC)c2)s1,3.5%,2.8,0.6%[46.1 µM],-17.1%,6.9%,?
COc1ccc(OC)c(Nc2nc(=O)c3cccnc3s2)c1,2µM*,/,-11.2%,/,6.8%,/
Cc1c(C#N)c2ccccc2n1CC(=O)NCC1CCCO1 (stereo not given),-0.8%,-23.6,-9.0%[46.1 µM],-10.5%,-3.2%[38.3 µM],6.3
Cc1cccc(NC(=S)N(CCCN2CCOCC2)Cc2cn(C)c3ccccc23)c1,?,?,-4.6%,-1.6%,6.2%,4.0
CCCOc1ccc(C(=O)CCNc2cccc(Cl)c2)cc1,7.94µM*,/,-18.1%,/,-0.1%,/
COc1cccc2[nH]c3c(N4CCN(Cc5ccc6c(c5)OCO6)CC4)ncnc3c12,?,35.4,?,/,/,14.6
CCCc1nc2ccc(NC(=O)NCCC(=O)OCC)cc2c(=O)n1Cc1cccc(Cl)c1,4.6%,12.3,?,-18.3%,34.9%[38.3 µM],-2.5
Nc1nc(-c2cccs2)c(CC(=O)O)s1,?,/,5.6%,/,-10.6%,/
O=C1NCCN1c1ncc([N+](=O)[O-])s1,0.1%[20.9 µM],/,/,-23.9%,7.3%,-6.5[20.6 µM]
COc1ccc(C(=O)OC(C(=O)c2ccc(C)cc2)c2ccccc2)cc1 (stereo not given),-0.6%,6.5,?,-10.7%,3.6%[38.3 µM],1.6
CN1CCN(c2ncc3nc(-c4cn(C)c5ccccc45)c(=O)n(C)c3n2)CC1,?,/,/,/,0.9%,/
COc1cc(SC)ccc1C(=O)Nc1ccon1,20µM*,?,-6.2%[46.1 µM],-23.3%,6.7%[38.3 µM],0.7
COc1ccccc1NS(=O)(=O)c1ccc(OC)c(OC)c1,2.1%,-27.9,-8.4%[46.1 µM],-5.2%,21.9%[38.3 µM],-3.6
SMILES,ALDH1A1 block,PNC inhibitor,NPSR antagonist,HPGD inh,IMPase Li cell,IMPase cell inh
CC1Cc2ccccc2N1C(=O)CNc1ccccc1N1CCCCC1 (stereo not given),12.6µM*,/,-30.8%,/,5.9%,/
Nc1ccc(CN2CCOCC2)cc1,5.0%,/,15.1%,/,0.9%,/
Cc1cccc(C)c1OCC(=O)N1CC2(C)CC1CC(C)(C)C2 (stereo not given),1.3%,21.5,?,-8.2%,-7.1%[38.3 µM],0.9
S=C(Nc1cccc(Cl)c1)Nc1cccc2cnccc12,3.16µM*,13.4,26.5%,?,18.9%,-2.0
CCC(C)NC(=O)CSc1nnc(-c2ccc(C(C)(C)C)cc2)n1C (stereo not given),-4.0%,-11.1,-7.6%[46.1 µM],-3.6%,-1.7%[38.3 µM],5.5
CN(C(=O)CSc1nc2ccc(Br)cc2c(=O)n1Cc1ccco1)C1CCS(=O)(=O)C1 (stereo not given),12.6µM*,/,38.3%,/,/,/
COc1ccc(CCNC(=O)CSc2nnnn2C)cc1OC,5.9%,/,-17.7%,/,2.0%,/
COc1ccc(/C(C)=N/NC(=O)c2ccc(N(C)C)cc2)cc1,-13.5%,31.1,-9.8%[46.1 µM],-11.0%,9.2%[38.3 µM],3.0
CC(C)c1nnc(SCC(=O)NCCC2=CCCCC2)n1N,20µM*,?,-9.2%[46.1 µM],15.8µM*,18.1%[38.3 µM],5.2
CCN(CC)S(=O)(=O)c1ccc(NC(=O)CSc2nnc(-c3ccc(F)cc3)o2)cc1,-4.6%,-106.7*,-11.0%[46.1 µM],-2.4%,22.6%[38.3 µM],-3.4
CN1C(=O)/C(=C/c2ccccc2OCc2ccccc2)NC1=S,?,?,-47.0%,11.2µM*,25.2%,/
Cc1ccccc1NC(=O)CC1S/C(=N/c2nccs2)N(C)C1=O (stereo not given),-3.3%,40.7,-7.9%[46.1 µM],0.7%,30.9%[38.3 µM],2.7
Cc1ccc(-n2c(C)cc(C=C3C(=O)CC(C)(C)CC3=O)c2C)cc1,0.891µM*,9.8,3.4%,?,-6.4%,/
Oc1ccc(/C=N/N2CCN(C3c4ccccc4-c4ccccc43)CC2)cc1,-3.8%,/,-7.5%,/,/,/
O=C(c1cc(C2CC2)on1)N1CCN(c2ccccc2)CC1,28.2µM*,9.7,?,-23.8%,15.1%[38.3 µM],11.9
Cc1ccc(S(=O)(=O)Nc2ccc3nc(-c4cccn4C)[nH]c3c2)cc1,?,?,-16.3%[46.1 µM],119.5%,6.9%[38.3 µM],3.7
Cc1sc2ncnc(N3CCC(C)CC3)c2c1C,2.8%,-12.7,-22.4%[46.1 µM],22.4µM*,-4.6%,16.3
Cc1ccc(NC(=O)CN2C(=O)COc3ccc(C)cc32)nc1,3.8%,22.7,-1.4%[46.1 µM],-8.9%,-17.0%[38.3 µM],-2.7
Cc1c(/C(O)=C2\C(=O)C(=O)N(CCCN(C)C)C2c2ccccc2)cnn1-c1ccccc1 (stereo not given),?,4.9,-6.3%[46.1 µM],20µM*,11.7%[38.3 µM],-2.6

# Screens: PubChem BioAssay, National Center for Advancing Translational Sciences (NCATS)
